For 40 compounds, cytotoxicity call results are on record in the antibiotic and cytotoxicity screens of Wong et al. (2023).

The campaign covered roughly 39,000 compounds. About 1,500 (3.8%) were called active. Many of the other results were omitted from the sample, so actives are more common in it than they were.

The test system of the experiment is HSkMC (human skeletal muscle cells). As to the kind of experiment: cytotoxicity call (relative viability < 0.9). The conditions noted are these: 10 µM.
Consider `COc1ccc(-c2nc(N3CCOCC3)c3sc(CN(C)c4ncc(C(=O)NO)cn4)cc3n2)cn1`, for which the cytotoxicity call is “active”.

Take `C=CCNC(=O)[C@H]1CCCN(S(C)(=O)=O)C1`: the cytotoxicity call was “inactive”.

For the compound `Cc1ccc(S(=O)(=O)Nc2ccc3c(c2)C(=O)N([C@H](C)CO)C[C@@H](C)[C@H](CN(C)Cc2ccc(C(F)(F)F)cc2)OCCCC[C@@H](C)O3)cc1`, the cytotoxicity call was “inactive”.

With `Cl.OC(c1cc(C(F)(F)F)nc2c(C(F)(F)F)cccc12)C1CCCCN1` (stereo not given), the cytotoxicity call was “active”.

Turning to `C[C@H](CO)N1C[C@H](C)[C@H](CN(C)S(C)(=O)=O)Oc2ccc(NC(=O)CCN3CCOCC3)cc2C1=O`, the cytotoxicity call was “inactive”.

For `Cc1noc(C)c1NC(=O)Nc1ccc2c(c1)C(=O)N([C@H](C)CO)C[C@@H](C)[C@H](CN(C)CC1CC1)OCCCC[C@@H](C)O2`, the cytotoxicity call was “inactive”.

Consider `C[C@H](CO)N1C[C@H](C)[C@@H](CN(C)Cc2ccc(Cl)c(Cl)c2)Oc2ccc(NC(=O)Nc3ccccc3)cc2C1=O`, for which the cytotoxicity call is “inactive”.

For the compound `C[C@@H]1CN([C@@H](C)CO)C(=O)c2cccc(NC(=O)Nc3ccc(C(F)(F)F)cc3)c2O[C@H]1CN(C)Cc1ccccc1`, the cytotoxicity call was “active”.

In the case of `O=C(C[C@H]1C[C@@H]2c3cc(NS(=O)(=O)c4ccc(F)cc4)ccc3O[C@@H]2[C@@H](CO)O1)NCc1cccc(F)c1`, the cytotoxicity call is “inactive”.

Turning to `C1CCC(C(C[C@H]2CCCCN2)C2CCCCC2)CC1`, the cytotoxicity call was “inactive”.

As for `COCC#Cc1ccc2c(c1)O[C@H](CN(C)S(=O)(=O)c1ccc(F)cc1)[C@H](C)CN([C@@H](C)CO)S2(=O)=O`, the cytotoxicity call was “inactive”.

As for `CC(C)C(N)C(=O)O` (stereo not given), the cytotoxicity call was “inactive”.

For the compound `C[C@@H]1CN([C@H](C)CO)C(=O)c2cc(NC(=O)Cc3cn(C)c4ccccc34)ccc2O[C@@H]1CN(C)Cc1ccc(Oc2ccccc2)cc1`, the cytotoxicity call was “inactive”.

As to `COCC#Cc1ccc2c(c1)O[C@@H](CN(C)C(=O)COC)[C@@H](C)CN([C@H](C)CO)S2(=O)=O`, the cytotoxicity call was “inactive”.

For `C[C@@H]1CN([C@@H](C)CO)C(=O)c2cccc(NC(=O)Nc3ccccc3)c2O[C@@H]1CN(C)Cc1ccc(-c2ccccc2)cc1`, the cytotoxicity call was “active”.

As for `CS(=O)(=O)CCNCc1nc(-c2ccc3ncnc(Nc4ccc(OCc5cccc(F)c5)c(Cl)c4)c3c2)cs1`, the cytotoxicity call is “active”.

With `COc1ccc(NC(=O)Nc2ccc3c(c2)C(=O)N([C@@H](C)CO)C[C@H](C)[C@H](CN(C)Cc2ccncc2)OCCCC[C@@H](C)O3)cc1`, the cytotoxicity call was “inactive”.

On to `COCOc1ccc2cc(Br)ccc2c1-c1c(OCOC)ccc2cc(Br)ccc12`, for which the cytotoxicity call was “active”.

Take `COc1ccc([Si](C)(C)[C@@H]2[C@@H](CC(=O)N(CCO)Cc3ccccc3)O[C@]3(C(=O)N(C)c4c(Br)cc(C)cc43)[C@H]2C)cc1`: the cytotoxicity call was “inactive”.

In the case of `C[C@H]1CN([C@@H](C)CO)C(=O)Cc2cc(NS(=O)(=O)c3ccc(F)cc3)ccc2O[C@@H]1CN(C)Cc1ccc(Oc2ccccc2)cc1`, the cytotoxicity call is “inactive”.

Regarding `CCCn1c(=O)[nH]c2nc(-c3ccc(S(=O)(=O)N4CCN(c5ccc(Cl)cc5)CC4)cc3)[nH]c2c1=O`, the cytotoxicity call is “active”.

Regarding `C[C@H]1CCCCO[C@H](CN(C)CC2CCCCC2)[C@@H](C)CN([C@@H](C)CO)C(=O)c2cc(NC(=O)Nc3ccc(F)cc3)ccc2O1`, the cytotoxicity call is “inactive”.

Turning to `Cc1ccc(S(=O)(=O)N2C[C@@H](O)COC[C@H]3O[C@H](CC(=O)NCc4cccc(C(F)(F)F)c4)CC[C@@H]32)cc1`, the cytotoxicity call was “inactive”.

Turning to `COCC(=O)N1C[C@@H](C)[C@@H](OC)CN(C)C(=O)c2cc(NC(=O)c3ccc(F)cc3)ccc2OC[C@H]1C`, the cytotoxicity call is “inactive”.

Regarding `O=S1(=O)CCC(O)CC1`, the cytotoxicity call was “inactive”.

On to `CO[C@@H]1CN(C)C(=O)c2cc(NS(=O)(=O)CC(F)(F)F)ccc2OC[C@H](C)N(C(=O)NC(C)C)C[C@H]1C`, for which the cytotoxicity call was “inactive”.

Consider `C[C@@H]1CN([C@H](C)CO)C(=O)c2cc(NS(=O)(=O)c3ccc(F)cc3)ccc2O[C@@H]1CN(C)S(=O)(=O)c1cn(C)cn1`, for which the cytotoxicity call is “inactive”.

`CCCC(=O)Nc1ccc2c(c1)OC[C@@H](C)N(C(=O)Cc1ccccn1)C[C@@H](C)[C@H](OC)CN(C)C2=O`: the cytotoxicity call is “inactive”.

As for `C[C@@H]1CN([C@@H](C)CO)C(=O)c2cc(C#Cc3ccncc3)cnc2O[C@H]1CN(C)C(=O)c1ccccc1F`, the cytotoxicity call is “inactive”.

For `COc1ccc(CN(C)C[C@@H]2OCCCC[C@@H](C)Oc3ccc(NS(=O)(=O)c4ccc(F)cc4)cc3C(=O)N([C@H](C)CO)C[C@@H]2C)cc1`, the cytotoxicity call was “inactive”.

With `C=CCN1C(=O)[C@]2(O[C@H](CCO)[C@@H]([Si](C)(C)c3ccc(OC)cc3)[C@@H]2C)c2cc(N3C(=O)c4cccc5cccc3c45)ccc21`, the cytotoxicity call is “active”.

For `Cc1noc(C)c1NC(=O)Nc1ccc2c(c1)C(=O)N([C@@H](C)CO)C[C@H](C)[C@@H](CN(C)C(=O)Nc1cccc3ccccc13)OCCCC[C@@H](C)O2`, the cytotoxicity call is “inactive”.

`C[C@H](CO)N1C[C@H](C)[C@@H](CN(C)Cc2ccc(-c3ccccc3)cc2)Oc2c(NC(=O)Nc3ccc(F)cc3)cccc2C1=O`: the cytotoxicity call is “inactive”.

For `CC(C)NC(=O)Nc1cccc2c1O[C@@H](CN(C)S(=O)(=O)c1cccs1)[C@@H](C)CN([C@@H](C)CO)C2=O`, the cytotoxicity call is “inactive”.

As for `C[C@@H]1CN([C@@H](C)CO)C(=O)c2cccc(NS(=O)(=O)c3cn(C)cn3)c2O[C@@H]1CN(C)C(=O)NC1CCCCC1`, the cytotoxicity call was “inactive”.

As to `C[C@@H]1CN([C@H](C)CO)C(=O)c2cc(/C=C/c3ccccc3)cnc2O[C@H]1CN(C)C(=O)c1cnccn1`, the cytotoxicity call was “inactive”.

As for `C[C@@H]1CN([C@@H](C)CO)C(=O)c2cc(NC(=O)c3ccccc3)ccc2O[C@@H](C)CCCCO[C@@H]1CN(C)S(=O)(=O)c1ccc(F)cc1`, the cytotoxicity call was “inactive”.

Take `C[C@H]1CN([C@@H](C)CO)C(=O)c2cccc(NC(=O)Nc3cccc4ccccc34)c2O[C@@H]1CN(C)C(=O)Nc1ccccc1`: the cytotoxicity call was “active”.

Turning to `CC(C)(C)S(=O)N1Cc2cc(C(=O)NCc3ccc4c(c3)OCO4)nc(-c3cccc(C#CCC4CCCC4)c3)c2[C@@H]1CCO` (stereo not given in full), the cytotoxicity call is “inactive”.

On to `Cc1cc(C(=O)Nc2cccc3c2O[C@H](CN(C)Cc2ccncc2)[C@H](C)CN([C@H](C)CO)C3=O)n(C)n1`, for which the cytotoxicity call was “inactive”.
